Shown are actives, neighbours in structure and some others; about 19% of the full set was active somewhere.
TDP1 cell CPT: DT40-hTDP1 cell growth loss with CPT. chicken DT40 Tdp1-/-;hTDP1 cells + 20 nM CPT, ATP luminescence, 48 h. Potency, µM (series often up to 46.2 µM), inactives show top-dose activity change, negative = growth inhibition, most hits filed as inhibitors. 420,000 tested, 12% active; further: potency means the concentration at half of the fitted maximal effect; nearly all actives have a fitted effect of over 55% in size
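Chicken DT40 Tdp1-/- cells complemented with human TDP1, 400 cells/well, exposed to compounds plus 20 nM camptothecin for at least 48 h at 37 C; viability read as ATP content by CellTiter-Glo luminescence.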
HT1080 IDH1KD tx: HT-1080 IDH1 knockdown cell toxicity (counter line); HT-1080 IDH1 knockdown viability, ATP luminescence, 48 h; Potency, µM (top dose mostly 46.1 µM), without a hit: top-dose activity, negative = toxicity, actives largely listed as cytotoxic; 360,000 tested, 2% active; AID 686971;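 further: potency means the concentration at half of the fitted maximal effect; 0% = DMSO wells and -100% = cell-free medium wells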
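Luminescent ATP read-out (CellTiter-Glo, 10 min at room temperature) after 48 h compound exposure at 37 °C gave viability of IDH1-knockdown HT-1080 cells. Activity was normalised to DMSO and cell-free wells, then fitted as concentration-response curves.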
TDP1 cell noCPT: qHTS for Inhibitors of human tyrosyl-DNA phosphodiesterase 1 (TDP1): qHTS in cells in absence of CPT | DT40 Tdp1-/- hTDP1 cells, no CPT, ATP luminescence, 48 h | Potency, µM (top dose mostly 46.2 µM), for the others: top-dose activity change, negative = growth inhibition, hits mostly inhibitors | 420,000 tested, 15% active; further: potency means the concentration at half of the fitted maximal effect; nearly all actives have a fitted effect of over 55% in size
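A cellular qHTS used chicken DT40 cells lacking endogenous Tdp1 but carrying stably transfected human TDP1. Compounds were applied without camptothecin, and cell growth kinetics were judged by ATP-dependent luminescence after ≥48 hr.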
ELG1 repair inh: ELG1-dependent DNA repair inhibition. HEK293T ELG1-luciferase reporter, luminescence, 16 h; DNA damage induced by 5-fluorouridine. Potency, µM (titrated, usually from 46.1 µM), for the others: at the highest dose activity change, negative = inhibition, hits mostly inhibitors. 330,000 tested, 2.3% active; further: potency means the concentration at half of the fitted maximal effect; nearly all actives have a fitted effect of over 55% in size
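DMSO vehicle served as the neutral condition. Each well held 2,000 cells given 5-fluorouridine plus compound; after 16 hr at 37 °C/5% CO2, ONE-Glo was added and luciferase measured 30 min later.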
HT1080-NT tox: kills 2HG-producing HT-1080-NT fibrosarcoma cells. Potency, µM (top dose mostly 46.1 µM), for inactives: top-dose activity, negative = less viability, most hits filed as cytotoxic. 360,000 tested, 1.6% active. HT-1080-NT fibrosarcoma viability, CellTiter-Glo ATP luminescence, 48 h;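 further: NT is the 2HG producing partner of a matched IDH1 knockdown line; potency means the concentration at half of the fitted maximal effect; 0% = DMSO-treated cells and -100% = media-only wells without cells; nearly all actives have a fitted effect of over 55% in size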
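Compounds were tested in concentration-response format on HT-1080-NT cells for 48 hours at 37 degrees C. Cell viability came from CellTiter-Glo luminescence; curves were classified by r2, response magnitude and activity.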
IL-1B inflam inh: inflammasome signaling inhibition, IL-1 beta readout; THP-1 LPS/ATP IL-1B secretion, AlphaLISA, 16 h; hits give low values; activity change, % at 57.5 µM; 360,000 tested, 4.7% active; AID 743279; in the data active means activity change below about -50%; inconclusive means mostly about -30% to -49%
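THP-1 cells pretreated 1 hr with compounds (up to 57.5 uM final), then stimulated with LPS (250 ng/mL final) plus ATP (1.25 mM final); secreted IL-1B measured by AlphaLISA after 16 hr, decreased signal indicating inhibition.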
An asterisk follows results filed as active; ? = inconclusive; nt = no result given; [ ] = remark or other dose. Unless noted, the call rests on the fitted dose curve; in most records, active means well fitted curve in the direction sought with a large enough effect; inconclusive means small, poorly fitted or top-dose-only effect, or another doubt; inactive means no such curve, though single readings can be large; an effect the other way counts as inactive or inconclusive. Unless noted, on the % scale 0 is the no-effect control and ±100 the full control effect.

SMILES	TDP1 cell CPT	HT1080 IDH1KD tx	TDP1 cell noCPT	ELG1 repair inh	HT1080-NT tox	IL-1B inflam inh
Cc1ccc(C(=O)N/C(=C/c2ccc(-c3cc(C(F)(F)F)ccc3Cl)o2)C(=O)NCc2cccnc2)cc1	?	-21%	23µM*	-14%	-17%	?
Cc1ccc(Nc2cc(C(=O)NC3CCCC3)c3ccccc3n2)cc1C	13µM*	nt	15µM*	nt	nt	nt
COc1ccc(-c2noc(-c3ccc(C)cc3Cl)n2)cc1OC	-11%	nt	-5%	nt	nt	nt
COc1ccc(C(=O)N2CCC3(CCCN(c4ccc(-c5ccccc5)cc4)C3)CC2)cc1	-19%	nt	?	nt	nt	nt
Cc1nn(C)cc1CN(C)C(=O)C1CCC(=O)N(CCc2cccc(F)c2)C1 (stereo not drawn)	-25%	-3%	6%	nt	-3%	14
Cn1c(N)c(C(=O)COC(=O)C2(c3ccc(F)cc3)CCCC2)c(=O)n(C)c1=O	?	-17%	18µM*	-16%	-23%	-11
O=C(C[C@@H]1C/C=C\C[C@H](NC(=O)OCC2c3ccccc3-c3ccccc32)C(=O)OC[C@H]2CCCN2C1=O)N[C@@H](CO)Cc1ccccc1	4.6µM*	-1%	4.6µM*	15µM*	-16%	-26
CC1(C(=O)Nc2ccc3c(c2)OCCO3)CCN1C(=O)c1ccccc1CCc1ccccc1 (stereo not drawn)	29µM*	0%	?	nt	10%	-24
O=C(N/N=C/c1cc2ccccc2nc1Cl)/C(=C/c1cccs1)NC(=O)c1ccccc1	23µM*	-9%	?	?	-13%	19
O=C(CN(c1ccc2c(c1)OCCO2)S(=O)(=O)c1ccccc1)NCc1ccc(Cl)cc1	?	-4%	?	26µM*	-2%	-14
CCc1ccc(Cn2nnc(C(=O)Nc3ccc(C)cc3)c2N)cc1	-6%	nt	2%	nt	nt	nt
O=C(Nc1ccccc1)N(Cc1ccccc1)CC(O)C(F)(F)F (stereo not drawn)	14%	2%[9.24 µM]	13%	-6%	-1%	-3
Cc1ccc(-c2noc(CCCC(=O)Nc3cccnc3)n2)cc1	?	23µM*	21µM*	?	-1%	45
C[C@@H]1CN(Cc2ccc3c(c2)CN(Cc2cccn2-c2ccc(Cl)cn2)CCO3)C[C@H](C)O1	7%[9.04 µM]	nt	-7%	nt	nt	nt
COc1ccc(-c2ccc(C(=O)NCc3cccs3)c3occc23)c(C)c1	?	?	?	nt	?	-23
O=C(NCc1ccc2c(c1)CCN2C(=O)c1ccncc1)c1ccccc1Cl	-26%	nt	?	nt	nt	nt
CC1CCCCN1C(=O)Cn1c(=O)oc2cc(S(=O)(=O)N3CCCC3)ccc21 (stereo not drawn)	-3%	2%	-18%	4%	6%	-3
COc1ccc(C2CC(c3ccc(Cl)cc3)Nc3nc(NC(=O)c4ccco4)nn32)cc1 (stereo not drawn)	?	?	?	?	-30%	-22
CCCc1nc2c(sc3nc4c(cc32)COC(C)(C)C4)c(=O)n1Cc1ccco1	?	?	?	0%	1%	17
OCCCNc1ncnc2c1ncn2[C@H]1CN(Cc2ccc3c(c2)OCO3)C[C@@H](CO)O1	?	2%	-3%	nt	13%	11
COC(=O)c1c(NC(=O)c2ccc(C(=O)c3ccccc3)cc2)sc2c1CC(C)(C)NC2(C)C	-14%	10%	?	nt	-2%	-4
CCOC(=O)C1CCN(C(c2ccc(OCC)cc2)c2c(O)cc(C)n(CCOC)c2=O)CC1 (stereo not drawn)	-10%	nt	-14%	nt	nt	nt
CC(=O)Nc1ccc(S(=O)(=O)N[C@@H](C)C(=O)OCC(=O)c2ccc(C)cc2)cc1	-5%	-1%	5%	?	1%	2
COc1cc(S(=O)(=O)N2CCOCC2)ccc1NC(=O)COC(=O)CC12CC3CC(CC(C3)C1)C2	?	-16%	18µM*	18µM*	-4%	0

From PubChem
